Reference: article PMC4336329 (PLoS ONE, 2015)
In all, about 310,000 compounds went through this assay and about 14,000 (4.5%) showed an effect of 50% or more. The effect is printed as a negative number. Many of the other results were omitted from the sample, so strong results are more common in it than they were.

The compounds below were run against human ether-à-go-go-related gene (hERG) potassium channel (human, UniProt Q12809) (assay: primary screen, population patch clamp on CHO cells stably expressing hERG; higher = less effect of the substance).
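Note: peak tail current of the secondary pulse compared with the same well before compound.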

human ether-à-go-go-related gene (hERG) potassium channel, sequence (Q12809 whole entry, looked up): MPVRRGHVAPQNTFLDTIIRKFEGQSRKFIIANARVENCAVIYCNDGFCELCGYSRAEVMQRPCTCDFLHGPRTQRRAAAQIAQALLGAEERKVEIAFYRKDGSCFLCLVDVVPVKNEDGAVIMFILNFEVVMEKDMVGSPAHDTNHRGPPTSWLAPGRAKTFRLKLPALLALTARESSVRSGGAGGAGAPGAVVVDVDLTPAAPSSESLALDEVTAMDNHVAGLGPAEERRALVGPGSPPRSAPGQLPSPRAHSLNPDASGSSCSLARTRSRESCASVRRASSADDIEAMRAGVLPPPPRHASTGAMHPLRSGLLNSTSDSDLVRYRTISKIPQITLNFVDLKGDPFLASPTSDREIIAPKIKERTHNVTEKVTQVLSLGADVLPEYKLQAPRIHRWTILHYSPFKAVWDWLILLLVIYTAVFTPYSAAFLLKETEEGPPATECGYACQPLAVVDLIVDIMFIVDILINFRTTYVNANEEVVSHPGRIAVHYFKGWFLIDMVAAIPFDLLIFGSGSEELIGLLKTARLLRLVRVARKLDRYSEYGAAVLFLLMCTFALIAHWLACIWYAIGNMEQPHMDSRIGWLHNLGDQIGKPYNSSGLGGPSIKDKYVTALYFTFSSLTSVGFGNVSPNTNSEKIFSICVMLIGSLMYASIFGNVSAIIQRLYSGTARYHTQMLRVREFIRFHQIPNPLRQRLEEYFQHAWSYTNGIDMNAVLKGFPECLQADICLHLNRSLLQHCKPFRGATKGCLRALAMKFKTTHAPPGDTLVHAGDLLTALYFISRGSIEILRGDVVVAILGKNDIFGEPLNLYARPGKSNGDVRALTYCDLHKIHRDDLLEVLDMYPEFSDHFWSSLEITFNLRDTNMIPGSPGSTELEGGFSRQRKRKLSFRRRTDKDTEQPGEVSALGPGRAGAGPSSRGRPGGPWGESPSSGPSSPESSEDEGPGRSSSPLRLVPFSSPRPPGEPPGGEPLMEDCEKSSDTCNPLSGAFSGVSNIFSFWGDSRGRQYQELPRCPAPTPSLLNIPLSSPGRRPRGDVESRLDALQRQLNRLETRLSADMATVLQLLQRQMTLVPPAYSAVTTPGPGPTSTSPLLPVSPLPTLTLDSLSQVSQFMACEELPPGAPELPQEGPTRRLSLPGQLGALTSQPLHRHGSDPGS

SMILES	hERG current change (%, negative = inhibition) at 10uM [%]
CN(C)S(=O)(=O)c1cccc(-c2csc(=Nc3ccccc3)n2CCCN2CCOCC2)c1	-26.5
Clc1cccc(-c2cc3nc4c(c(N5CCOCC5)n3n2)CCCC4)c1	-6.06
Cl.O=C(NC1CCN(Cc2ccccc2)CC1)c1cccc(OC(F)F)c1	-74.1
CCOC(=O)c1ccc(NC(=S)N(CCCN2CCCCC2)Cc2ccco2)cc1	-72.7
CCCS(=O)(=O)N1CCN(Cc2ccncc2)CC1.O=C(O)C(=O)O	10.8
Cc1cccc(NC(=O)CCC2CCN(C(=O)c3ccc(C)s3)CC2)c1	-65.5
Cc1occc1-c1nnc(SCC(=O)Nc2ccccc2)n1CCc1ccccc1	-67
Cl.O=C(O)CCN1CCOCC1	19.8
O=C(CSc1nc(=O)n(CCCN2CCOCC2)c2c1CCCC2)Nc1cccc(Cl)c1	-62.2
O=C(CN1CCN(c2ccc([N+](=O)[O-])cc2Cl)CC1)N1CCOCC1	-45.2
Cc1ccc(N=C(N(C)C)P(=O)(N(C)C)N(C)C)cc1	17.4
O=C(NCC1CCCO1)c1ccc2ccccc2n1 (stereo not drawn)	-3.04
CCCCc1ccc(NC(=O)NCc2cccnc2)cc1	-41.4
O=C(CSc1nc(=O)n(CCCN2CCOCC2)c2c1CCC2)Nc1ccc(F)cc1	-39.5
Cc1ccc(C(=O)N/C(=C\c2ccc3c(c2)OCO3)C(=O)Nc2ccc(C(=O)O)cc2)cc1	17.9
COc1cc(/C=C2\SC(=S)N(CCC(=O)Nc3ccc(O)cc3)C2=O)cc(OC)c1OC	11.9
CCc1ccc(-c2nc(CN3CCCC(C(=O)O)C3)c(C)o2)cc1 (stereo not drawn)	14.2
COc1cccc(NC(=O)Cn2c(-c3cncs3)nc3ccccc32)c1	-23.9
O=C(OCC(=O)N1CCCc2ccccc21)c1cc(Br)ccc1O	12.4
Nc1c(Cl)ncnc1N/N=C/c1ccc2ccccc2n1	-11.7
COc1ccc(/C=C/C(=O)OC(C)CN2CCCCC2)cc1.Cl (stereo not drawn)	-26.2

SMILES	hERG current change (%, negative = inhibition) at 10uM [%]
O=C(NC1CC2CCCC(C1)N2C(=O)Nc1ccccc1)c1ccncc1 (stereo not drawn)	0.052
Cc1ccc(N2C(=O)NC(=O)/C(=C\c3ccoc3)C2=O)cc1	22
COc1ccc(-c2[nH]ncc2CN2CCC(N3CCSCC3)CC2)c(F)c1	1.98
COC(=O)c1c(NC(=O)c2ccco2)sc2c1CCN(C(C)C)C2.Cl	-62.5
COc1ccc(-c2cc(C#N)nc(N3CCNCC3)n2)cc1	-79.3
Cc1cnc(C(=O)NC2CC(C)(C)Cc3c2cnn3-c2cccc(F)c2)cn1 (stereo not drawn)	-33.5
COc1ccccc1NC(=O)c1sc2nc(Cc3ccccc3)cc(C(F)(F)F)c2c1N	-7.85
O=C(OCCCc1cc2ccccc2c(=O)o1)c1ccc(F)cc1	-37.9
O=c1cnn(-c2ccccc2)c(-c2ccccc2)c1	3.33
CCN(CC)CCCNC(=O)c1ccc(N2CCCCC2)c(NS(=O)(=O)c2ccc(C)cc2)c1	-69.2
Cc1cccc(-n2ccnc2CN2CCN(C3CCCC3)C(CCO)C2)c1 (stereo not drawn)	-59.1
CCOC(=O)C1CCN(C(=O)c2cc(-c3ccncc3)nc3ccccc23)CC1	-67.2
Cc1ccc(NC(=O)COC(=O)C2CC2(Cl)Cl)cc1C (stereo not drawn)	-4.06
CCCN(CCC)CC(O)COc1ccc2c(c1)OCO2.Cl (stereo not drawn)	-28.8
CCc1noc(C)c1C(=O)NNC(=O)c1ccccc1	-1.03
CCCCSCCCNC(=O)c1cn(C)c2ccc(S(=O)(=O)N3CCCC3)cc2c1=O	11.2
COc1cc(CN2CCN(Cc3ccc(SC)cc3)CC2)cc(OC)c1O.O=C(O)C(=O)O	-67.9
COc1cc2c(cc1OC)C(c1cc3cc4c(cc3[nH]c1=O)OCO4)N(C(=O)C(C)C)CC2 (stereo not drawn)	-4.79
O=C(C1=C[C@H](C2CCCCC2)C[C@H](OCc2ccc(CO)cc2)O1)N1CCN(Cc2ccc3c(c2)OCO3)CC1	-18.3
Cc1cccc(OCC(=O)Nc2ccc3c(C)cc(=O)oc3c2)c1	1.59
Cc1cc(NC(=O)CSc2ccc3nnc(-c4cccc(F)c4)n3n2)no1	-14.3

SMILES	hERG current change (%, negative = inhibition) at 10uM [%]
COC(=O)[C@@H]1C[C@@]2(O)[C@H](O)[C@H](O)[C@H](O)C[C@H]2N1Cc1ccc(C(F)(F)F)cc1	13.2
CCCCN(C(=O)COc1ccc(C)cc1OC)c1c(N)n(CCC)c(=O)[nH]c1=O	4.7
O=C(CSc1nnc(CNC(=O)c2ccco2)o1)Nc1nc2ccccc2s1	16.1
CCN1/C(=C\C=C(C(C)=O)C(C)=O)Sc2ccccc21	-2.64
CCCCCCC(=O)N1C/C=C\C(c2ccc(OC)cc2)N(Cc2ccc(F)cc2)C(=O)C1 (stereo not drawn)	-43.7
CCOc1ccc(NC(=O)CN2CCN(c3ccc(F)cc3)CC2)cc1	-22.2
CN(C)C1(CNC(=O)Nc2ccccc2)CCCCC1	-3.27
COc1ccc(CSc2nncn2N)cc1Br	4.98
CC1CC(C)CN(CCCNC(=O)Cn2ncc3c([nH]c4ccccc43)c2=O)C1 (stereo not drawn)	-18
CCOC(=O)CNc1nc(Cl)nc(Nc2ccc(OC)cc2OC)n1	19.2
O=C(c1cccs1)[C@@H]1[C@@H]2C(=O)N(Cc3ccc4c(c3)OCO4)C(=O)[C@@H]2C2c3ccccc3C=CN21 (stereo partly drawn)	-26.7
Cc1cccc(S(=O)(=O)NCCC(=O)OC(C)C(=O)NC(=O)NC2CCCCC2)c1 (stereo not drawn)	-20.8
COCCCNC(=S)Nc1cccc(S(=O)(=O)NC2=NCCC2)c1	36.7
O=C(CN1C(=O)C2CC=CCC2C1=O)N1CCN(c2ccc([N+](=O)[O-])cc2)CC1 (stereo not drawn)	-71.6
Cc1ccc(CNC(=O)c2cccc3c2C(=O)c2ccc(N4CCCCC4)cc2S3(=O)=O)cc1	-6.76
Cc1ccc(NC(=O)CN(C)C(=O)C(Sc2ccccc2)c2ccccc2)cc1 (stereo not drawn)	2.05
Cc1oc2c(c(=O)c1C)C(=O)CC(c1ccccc1)C2 (stereo not drawn)	-23.7
Cc1ccc(N(C(=O)c2snc(C(N)=O)c2N)C(C(=O)NCC2CCCO2)c2c[nH]c3ccccc23)cc1 (stereo not drawn)	-6.36
COc1ccc(NS(=O)(=O)c2cc3c4c(c2)C(C)C(=O)N4CCC3)cc1 (stereo not drawn)	10.3
COc1ccc(OCCN2CCN(C(=O)c3ccc(OC)cc3)CC2)cc1	-87.2
O=C(NCc1ccccn1)C1CCN(S(=O)(=O)c2cccs2)CC1	-15.8

SMILES	hERG current change (%, negative = inhibition) at 10uM [%]
COc1ccccc1C(CNC(=O)c1ccc(NS(=O)(=O)c2ccc(F)c(C)c2)cc1)N(C)C (stereo not drawn)	-24.4
CCN(CC)S(=O)(=O)c1ccc(C(=O)NCC2(N3CCOCC3)CCCCC2)cc1	-67.3
C/C(=N/NS(=O)(=O)c1ccc(C)cc1)c1ccc2c(c1)OCO2	13
CN(C)C(=O)CSc1nnc(NC(=O)CCc2ccccc2)s1	-5.24
COC(=O)N/N=C/c1c[nH]c2ccccc12	14.5
CN(C)/C=C(\C#N)C(=O)N/N=C/c1ccc(F)cc1	-10.1
Cc1ccc(OCCCCCCN2CCNCC2)cc1.O=C(O)C(=O)O	-11.6
Cc1ccc2oc(=O)c3cnn(CC(=O)NCCc4ccsc4)c3c2c1	-12.2
Cc1cc(C)cc(-n2c(SC(C)C(=O)NCc3ccc4c(c3)OCO4)nc3ccccc3c2=O)c1 (stereo not drawn)	11.3
COc1ccc(N2CCN(C(=O)C3CCN(S(=O)(=O)c4cccs4)CC3)CC2)cc1	-49.3
CC(C)(C)c1ccc(C(CC(=O)O)NC(=O)C23CC4CC(CC(C4)C2)C3)cc1 (stereo not drawn)	17.7
O=C(C1=C[C@@H](C2CC2)C[C@@H](OCc2ccc(CO)cc2)O1)N1CCN(Cc2ccc3c(c2)OCO3)CC1	-51.7
CCOC(=O)C1CSC(CC(=O)Nc2ccc(OCC)cc2)C(=O)N1 (stereo not drawn)	-5.69
O=C(CN1CCOCC1)N1CCN(c2ccc([N+](=O)[O-])cc2)CC1	-71.6
O=C(Nc1ccc(Cl)cc1)c1cc2c(cc1O)[nH]c1ccccc12	21
CCC(C)CCN1C(N(C)C)=NC[C@@H]1C (stereo partly drawn)	15.3
Cc1cccc(NS(=O)(=O)c2cccc3cccnc23)n1	4.27
Cc1ccc(S(=O)(=O)N2CCC(C(=O)NC3CC3)CC2)cc1	-5.59
COCCCNCCOCCOc1ccccc1-c1ccccc1.O=C(O)C(=O)O	-29.4
Fc1ccc(N2CCN(Cc3cc4c(cc3Br)OCO4)CC2)cc1	7.74
COc1cc(C(Nc2ccc3c(c2)OCO3)C(=O)NC2CCCCC2)cc(OC)c1OC (stereo not drawn)	-61.7
